FUS yeast rescue: suppressors of FUS proteinopathy in yeast | S. cerevisiae FUS-expressing, growth rescue, OD600, 24 h | Potency, µM (series often up to 76.6 µM), hits mostly activators | actives 0.24% (n = 390,000);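 also: plate controls were DMSO vehicle for no effect and reference control for full effect; nearly all actives have a fitted effect of over 55% in size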
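Toxicity suppression screen in FUS-yeast. Cells induced with 2% galactose, starting OD 0.005, treated 24hr at 30C with compounds at multiple final concentrations; growth by OD600.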
TDP43 rescue: TDP-43 toxicity inhibition in yeast; TDP-43 expressing yeast growth rescue, BacTiter-Glo, 24 h; actives 1.8% (n = 410,000); Potency, µM (series often up to 46.1 µM), for inactives: top-dose growth rescue (activation), most hits filed as activators; also: % of control where 0% means no effect; nearly all actives have a fitted effect of over 50% in size
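Readout is BacTiter-Glo luminescence of cell growth, so inhibitors register as activators. TDP-43-expressing yeast at OD600=0.02 in galactose medium, after raffinose pregrowth to mid-log, were incubated with compound for 24 hr at 30 deg C.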
aSyn yeast inh: rescues yeast growth from alpha-synuclein toxicity | Yeast expressing alpha-synuclein, growth rescue, BacTiter-Glo, 24 h | Potency, µM (highest dose often 46.1 µM), for inactives: at the top dose growth rescue (activation), usual class: activators | actives 0.14% (n = 370,000); also: % of control where 0% means no effect; nearly all actives have a fitted effect of over 65% in size
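Screening used galactose-induced yeast with toxic alpha-synuclein levels, exposed to compound for 24 hr at 30 deg C. Cell growth, read with BacTiter-Glo luminescence, gave the measured signal.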
ERG Ets-DNA blk: inhibitors of human ERG Ets domain-DNA interaction; P11308; fluorescence polarization, His-ERG Ets domain / labelled DNA; Potency, µM (top dose mostly 76.9 µM), for inactives: at the highest dose FP activity, negative = inhibition, most hits filed as inhibitors; actives 0.028% (n = 370,000); active = well fitted inhibition curve with a large enough effect in the polarisation, with a control signal flat; inconclusive = small, poorly fitted or top-dose-only effect, or effect the other way, or a change in a side signal; inactive = no such curve, though single readings can be large or run the other way; the % refers to the polarisation;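 also: polarization taken with two DNA probes labelled with fluorescein and Texas red; % of control where 0% means no effect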
Target sequence (P11308 whole entry, looked up, the tested form may be a part): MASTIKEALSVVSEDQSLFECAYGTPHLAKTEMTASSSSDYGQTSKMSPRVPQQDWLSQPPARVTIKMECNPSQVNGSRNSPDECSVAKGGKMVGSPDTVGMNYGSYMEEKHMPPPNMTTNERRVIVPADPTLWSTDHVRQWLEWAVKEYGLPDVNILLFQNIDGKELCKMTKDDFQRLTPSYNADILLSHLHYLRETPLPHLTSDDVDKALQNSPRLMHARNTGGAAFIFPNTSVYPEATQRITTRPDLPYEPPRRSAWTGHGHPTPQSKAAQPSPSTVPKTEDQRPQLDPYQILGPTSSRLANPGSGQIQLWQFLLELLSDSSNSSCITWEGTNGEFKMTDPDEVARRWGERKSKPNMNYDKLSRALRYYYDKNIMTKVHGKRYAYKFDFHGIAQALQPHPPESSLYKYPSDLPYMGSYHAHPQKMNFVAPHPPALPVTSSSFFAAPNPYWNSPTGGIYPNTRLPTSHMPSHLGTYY
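His-tagged ERG Ets domain (1 uM in the protein solution; 300mM KCl, 50mM Tris-HCl, 1mM EDTA, 1mM DTT, pH 7.5) received compound, then a probe mix of 5 nM fluorescein-DNA and 100nM Texas-615-DNA. Fluorescence polarization was read for both dyes.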
Abeta rescue: restores growth of yeast expressing A-beta42 peptide; yeast expressing A-beta42, growth rescue, OD600, 48 h; response scale: 0% DMSO, 100% iron-clioquinol control; Potency, µM (series often up to 46.1 µM), most hits filed as activators; actives 0.063% (n = 410,000); AID 1347071; also: nearly all actives have a fitted effect of over 55% in size
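Yeast A-beta toxicity model in growth medium with pinned compounds, 48 h at 30 C; growth read as absorbance at 600 nm. Normalized to FeCl3/clioquinol equimolar mix (positive) and DMSO (negative).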
Mito fusion yeast: blocks mitochondrial division or promotes mitochondrial fusion. S. cerevisiae fusion-defective mutant growth rescue, CellTiterGlo 48 h. Potency, µM (series often up to 46.1 µM), inactives show at the highest dose growth rescue (activation), actives largely listed as activators. actives 0.23% (n = 320,000). AID 485298; also: % of control where 0% means no effect; nearly all actives have a fitted effect of over 45% in size
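Read-out: ATP-based luminescence (CellTiterGlo, 10 min ambient) reporting growth of fusion-defective ts yeast after 48 hours at 37C on glycerol/ethanol YPEG medium in the presence of compound.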
An asterisk follows results filed as active; i = inactive; ? = inconclusive; / = no result given; [ ] = another dose, or the depositor's remark. Hits are enriched below; roughly 2.2% of the tested compounds scored in any of these assays. Unless noted, calls follow the shape of the dose curve; as a rule, active = well fitted curve in the direction sought with a large enough effect; inconclusive = small, poorly fitted or top-dose-only effect, or another doubt; inactive = no such curve, though single readings can be large; an effect the other way counts as inactive or inconclusive. Potency is read from the fitted curve at half-maximal effect.

SMILES | FUS yeast rescue | TDP43 rescue | aSyn yeast inh | ERG Ets-DNA blk | Abeta rescue | Mito fusion yeast
Fc1ccc(CSc2ncnc3nc[nH]c23)cc1 | i | ? | -13% | -3% | i | 24%
Cc1ccc(Nc2nc(COC(=O)C3CC3)cs2)cc1 | i | 13µM* | -24% | -1% | i | 4%
CCc1ccc(-c2nc(SCC(=O)c3c(N)n(C4CC4)c(=O)[nH]c3=O)n[nH]2)cc1 | i | -10% | -2% | 3% | i | -3%
COc1ccc(-c2ccc(CN3C(C(C)C)C(=O)N(Cc4cn(CCC5OCCO5)nn4)CCS3(=O)=O)cc2)cc1 (configuration not stated) | ? | 35µM* | 6% | / | i | /
O=C(C1CCN(Cc2ccc(F)cc2)CC1)N1CCN(C/C=C/c2ccccc2)CC1 | i | -29% | -3% | ? | i | -7%
CN(/N=C/c1cc(Br)cc(Br)c1O)c1cccc(C(F)(F)F)n1 | i | ? | 8.9µM* | -8% | i | -5%
COc1ccccc1N(C(=O)CCl)c1cn(C(C)=O)c2ccccc12 | i | 6% | 25% | -7% | i | -5%
CC(=O)Nc1cccc(/C(C)=N/NC(=S)NC(C)C)c1 | i | -11% | -8% | -10% | i | 1%
COc1ccc(NC(=O)c2noc(C(C)C)c2[N+](=O)[O-])cc1 | i | 5%[0.397 µM] | 0% | -4% | i | 0%
O=[N+]([O-])c1ccc(-c2ccc(/C=N/Nc3nc(N4CCCCC4)nc(N4CCCCC4)n3)o2)cc1 | i | 14µM* | -8% | 1% | i | 4%
O=C(c1ccc([N+](=O)[O-])cc1)N1c2ncnn2C2(CCCCC2)[C@@H]2CCCC[C@@H]21 | i | 4% | / | 1% | i | /
COc1ccc(C(O)c2nc(-c3ccc4ccccc4c3)cs2)cc1 (configuration not stated) | i | 3% | 3.5µM* | / | i | /
O=c1c2ccccc2oc2ccc(C#CC3(O)CCCCC3)cc12 | ? | 20µM* | -12% | 2% | i | /
Oc1ccc(N=Nc2ccc3c(c2)OCCO3)c2cccnc12 | i | ? | 20µM* | -8% | ? | 0%
Clc1ccc(Nc2nc(-c3cccnc3)cs2)cc1 | i | 19% | -7% | -4% | i | -5%
CCCCCCCNC(=O)C1(CC2CC(c3ccc(Cl)cc3)=NO2)CCN(C(=O)CCCCCBr)CC1 (configuration not stated) | 32µM* | -3% | -5% | -14% | i | -2%
COc1ccc(OC)c(NC(=O)O[C@@H]2CC[C@@]34CCCN3C(=O)CCC[C@H]4C2)c1 | i | / | / | / | / | /
CCCCCCCCN1C(=O)[C@@H](CC(=O)NCCCN2CCCC2=O)C[C@@]2(C(=O)OC)C1=C[C@H](C(C)C)O[C@@H]2C1CC1 | 18µM* | / | / | / | / | /
COc1ccc(-c2nc(C)c(CCNC(=O)c3c(F)cccc3F)s2)cc1 | i | 10µM* | -1% | -1% | i | /
COc1ccccc1-c1nc2c(c(SCC(=O)Nc3ccc(C)c(C)c3)n1)Cc1c(CO)cnc(C)c1O2 | i | 19% | / | 4% | i | /
C[C@@H]1C(c2ccccc2)=NN(c2ccc(Br)cc2)[C@H]1C(=O)N1CCOC1=O | i | ? | 20µM* | 4% | i | /
CC1CN(C(=O)c2cc(S(=O)(=O)N3CCN(c4ccccc4)CC3)ccc2Cl)CC(C)O1 (configuration not stated) | i | 3% | 4% | 8% | i | 9%
Cc1ccc(N2C(=O)C3C4C=CC(CNC(=S)Nc5ccc(Cl)cc5)(O4)C3C2=O)cc1 (configuration not stated) | / | 14µM* | -35% | 3% | i | 5%
O=C(Nc1cccnc1)C1Cc2c(-c3ccc4c(c3)OCO4)ccnc2O1 (configuration not stated) | i | -49% | -3% | / | i | /
CCOc1cc(CCNC(=O)c2cc3ccsc3n2C)ccc1OC | i | / | / | / | / | /
CN(Cc1cc(Cl)cc(Cl)c1)CC(C(=O)c1ccccc1)c1ccccc1 (configuration not stated) | / | 13µM* | 26% | / | i | /

Bioassay records: PubChem BioAssay, National Center for Advancing Translational Sciences (NCATS)
